Residue numbers refer to the chain shown, from its start.

What all share (assay): PBM; 200 nM protein, PBS
Common to all, as to conditions: dsDNA, one strand shown

Test [1] deals with NKX2-5 (Homo sapiens, UniProt P52952 125-210, R139K).
Test [2] concerns the target T1, NKX2-4 (Homo sapiens, UniProt Q9H2Z4 175-261, P217L).
T1 sequence: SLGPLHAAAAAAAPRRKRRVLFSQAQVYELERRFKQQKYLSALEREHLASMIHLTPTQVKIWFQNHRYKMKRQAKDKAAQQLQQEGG

The target of test [3] is T2, NKX2-4 (Homo sapiens, UniProt Q9H2Z4 175-261, T231S).
T2 sequence: T1 sequence with L43P, T57S

Test [4] addresses T3, NKX2-4 (Homo sapiens, UniProt Q9H2Z4 175-261).
T3 sequence: T1 sequence with L43P

Test [5] has as its target T4, NKX2-6 (Homo sapiens, UniProt A6NCS4 118-204, R150C).
T4 sequence: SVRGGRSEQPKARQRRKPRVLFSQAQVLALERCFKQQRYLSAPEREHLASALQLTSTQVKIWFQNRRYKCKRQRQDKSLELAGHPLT

The target of test [6] is T5, NKX2-6 (Homo sapiens, UniProt A6NCS4 118-204).
T5 sequence: T4 sequence with C33R

Test [7] deals with T6, NKX2-4 (Homo sapiens, UniProt Q9H2Z4 175-261, R246Q).
T6 sequence: T1 sequence with L43P, R72Q

Test [8] deals with T7, NKX2-6 (Homo sapiens, UniProt A6NCS4 118-204, F151L).
T7 sequence: T4 sequence with C33R, F34L

Test [9] deals with NKX2-5 (Homo sapiens, UniProt P52952 125-210).
NKX2-5 (Homo sapiens, UniProt P52952 125-210), sequence (P52952 125-210): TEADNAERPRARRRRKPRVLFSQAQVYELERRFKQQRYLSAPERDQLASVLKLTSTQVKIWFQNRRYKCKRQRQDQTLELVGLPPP
Test [10] deals with NKX3-2 (Homo sapiens, UniProt P78367 192-278, P234S).
NKX3-2 (Homo sapiens, UniProt P78367 192-278, P234S), sequence (P78367 192-278 P234S): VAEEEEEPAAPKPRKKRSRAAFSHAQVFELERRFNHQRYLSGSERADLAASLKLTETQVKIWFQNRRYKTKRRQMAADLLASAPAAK
For test [11], the target named is NKX3-2 (Homo sapiens, UniProt P78367 192-278).
NKX3-2 (Homo sapiens, UniProt P78367 192-278), sequence (P78367 192-278): as the sequence (P78367 192-278 P234S) above, with S43P counted along it

NKX2-5 (Homo sapiens, UniProt P52952 125-210, R139K), sequence (P52952 125-210 R139K): as the sequence (P52952 125-210) above, with R15K counted along it

Consider GTACTTGA, for which the binding signal is 13 upbm affinity estimate (log intensity, higher = more binding, comparable within an allelic series) with NKX2-5 [1]; 12.8 upbm affinity estimate (log intensity, higher = more binding, comparable within an allelic series) with NKX2-4 [2]; 13.2 upbm affinity estimate (log intensity, higher = more binding, comparable within an allelic series) in the test with NKX2-4 [3]; 12.6 upbm affinity estimate (log intensity, higher = more binding, comparable within an allelic series) with NKX2-4 [4]; 12.1 upbm affinity estimate (log intensity, higher = more binding, comparable within an allelic series) with NKX2-6 [5]; 13.7 upbm affinity estimate (log intensity, higher = more binding, comparable within an allelic series) in the test with NKX2-6 [6]. Moreover, the binding signal with NKX2-4 [7] is 13.3 upbm affinity estimate (log intensity, higher = more binding, comparable within an allelic series); with NKX2-6 [8], 11.1 upbm affinity estimate (log intensity, higher = more binding, comparable within an allelic series); in the test with NKX2-5 [9] it was 12.8 upbm affinity estimate (log intensity, higher = more binding, comparable within an allelic series).

For the sequence TAAGTGGA, the binding signal was 13.2 upbm affinity estimate (log intensity, higher = more binding, comparable within an allelic series) with NKX2-5 [1]; 12.8 upbm affinity estimate (log intensity, higher = more binding, comparable within an allelic series) with NKX2-4 [2]; 13.2 upbm affinity estimate (log intensity, higher = more binding, comparable within an allelic series) with NKX2-4 [3]; 12.6 upbm affinity estimate (log intensity, higher = more binding, comparable within an allelic series) with NKX2-4 [4]; 12.3 upbm affinity estimate (log intensity, higher = more binding, comparable within an allelic series) with NKX2-6 [5]; 13.9 upbm affinity estimate (log intensity, higher = more binding, comparable within an allelic series) with NKX2-6 [6]. The binding signal with NKX2-4 [7] is 13.3 upbm affinity estimate (log intensity, higher = more binding, comparable within an allelic series); with NKX2-6 [8], 11.3 upbm affinity estimate (log intensity, higher = more binding, comparable within an allelic series); in the test with NKX3-2 [10], 13.2 upbm affinity estimate (log intensity, higher = more binding, comparable within an allelic series); with NKX2-5 [9] it was 13.1 upbm affinity estimate (log intensity, higher = more binding, comparable within an allelic series); in the test with NKX3-2 [11] it was 13.3 upbm affinity estimate (log intensity, higher = more binding, comparable within an allelic series).

ATACTTGA: the binding signal was 12.4 upbm affinity estimate (log intensity, higher = more binding, comparable within an allelic series) with NKX2-5 [1]; 12.6 upbm affinity estimate (log intensity, higher = more binding, comparable within an allelic series) in the test with NKX2-4 [2]; 13 upbm affinity estimate (log intensity, higher = more binding, comparable within an allelic series) in the test with NKX2-4 [3]; 12.5 upbm affinity estimate (log intensity, higher = more binding, comparable within an allelic series) with NKX2-4 [4]; 11.6 upbm affinity estimate (log intensity, higher = more binding, comparable within an allelic series) in the test with NKX2-6 [5]; 13.5 upbm affinity estimate (log intensity, higher = more binding, comparable within an allelic series) in the test with NKX2-6 [6]. For the same sequence, the binding signal is 13.2 upbm affinity estimate (log intensity, higher = more binding, comparable within an allelic series) with NKX2-4 [7]; 10.7 upbm affinity estimate (log intensity, higher = more binding, comparable within an allelic series) with NKX2-6 [8]; 12.3 upbm affinity estimate (log intensity, higher = more binding, comparable within an allelic series) with NKX2-5 [9].

Turning to CACTTAAC, the binding signal with NKX2-5 [1] is 12.8 upbm affinity estimate (log intensity, higher = more binding, comparable within an allelic series); with NKX2-4 [2], 12.5 upbm affinity estimate (log intensity, higher = more binding, comparable within an allelic series); in the test with NKX2-4 [3] it was 12.9 upbm affinity estimate (log intensity, higher = more binding, comparable within an allelic series); with NKX2-4 [4], 12.4 upbm affinity estimate (log intensity, higher = more binding, comparable within an allelic series); with NKX2-6 [5], 11.8 upbm affinity estimate (log intensity, higher = more binding, comparable within an allelic series); in the test with NKX2-6 [6], 13.7 upbm affinity estimate (log intensity, higher = more binding, comparable within an allelic series). In addition, the binding signal was 13.1 upbm affinity estimate (log intensity, higher = more binding, comparable within an allelic series) with NKX2-4 [7]; 11.2 upbm affinity estimate (log intensity, higher = more binding, comparable within an allelic series) in the test with NKX2-6 [8]; 12.9 upbm affinity estimate (log intensity, higher = more binding, comparable within an allelic series) in the test with NKX3-2 [10]; 12.8 upbm affinity estimate (log intensity, higher = more binding, comparable within an allelic series) with NKX2-5 [9]; 12.9 upbm affinity estimate (log intensity, higher = more binding, comparable within an allelic series) in the test with NKX3-2 [11].

On to ACCACTTG, for which the binding signal with NKX2-5 [1] is 12.8 upbm affinity estimate (log intensity, higher = more binding, comparable within an allelic series); with NKX2-4 [2], 12.6 upbm affinity estimate (log intensity, higher = more binding, comparable within an allelic series); with NKX2-4 [3], 13 upbm affinity estimate (log intensity, higher = more binding, comparable within an allelic series); in the test with NKX2-4 [4] it was 12.5 upbm affinity estimate (log intensity, higher = more binding, comparable within an allelic series); with NKX2-6 [5], 11.8 upbm affinity estimate (log intensity, higher = more binding, comparable within an allelic series); with NKX2-6 [6], 13.5 upbm affinity estimate (log intensity, higher = more binding, comparable within an allelic series). Besides, the binding signal with NKX2-4 [7] was 13.1 upbm affinity estimate (log intensity, higher = more binding, comparable within an allelic series); in the test with NKX2-6 [8], 10.7 upbm affinity estimate (log intensity, higher = more binding, comparable within an allelic series); in the test with NKX3-2 [10] it was 12.6 upbm affinity estimate (log intensity, higher = more binding, comparable within an allelic series); in the test with NKX2-5 [9], 12.6 upbm affinity estimate (log intensity, higher = more binding, comparable within an allelic series); with NKX3-2 [11], 12.7 upbm affinity estimate (log intensity, higher = more binding, comparable within an allelic series).

With ACTTAAGT, the binding signal with NKX2-5 [1] was 12.8 upbm affinity estimate (log intensity, higher = more binding, comparable within an allelic series); in the test with NKX2-4 [2], 12.5 upbm affinity estimate (log intensity, higher = more binding, comparable within an allelic series); with NKX2-4 [3], 12.9 upbm affinity estimate (log intensity, higher = more binding, comparable within an allelic series); in the test with NKX2-4 [4], 12.4 upbm affinity estimate (log intensity, higher = more binding, comparable within an allelic series); with NKX2-6 [5] it was 11.8 upbm affinity estimate (log intensity, higher = more binding, comparable within an allelic series); with NKX2-6 [6], 13.7 upbm affinity estimate (log intensity, higher = more binding, comparable within an allelic series). Besides, the binding signal was 13 upbm affinity estimate (log intensity, higher = more binding, comparable within an allelic series) with NKX2-4 [7]; 11.2 upbm affinity estimate (log intensity, higher = more binding, comparable within an allelic series) in the test with NKX2-6 [8]; 12.6 upbm affinity estimate (log intensity, higher = more binding, comparable within an allelic series) with NKX3-2 [10]; 12.9 upbm affinity estimate (log intensity, higher = more binding, comparable within an allelic series) with NKX2-5 [9]; 12.7 upbm affinity estimate (log intensity, higher = more binding, comparable within an allelic series) with NKX3-2 [11].
